Measured values as given in ChEMBL document CHEMBL4513216, “Probing the Open Global Health Chemical Diversity Library for Multistage-Active Starting Points for Next-Generation Antimalarials” (ACS Infect Dis, 2020).
Among all 69,000 compounds or so, about 8,600 (12%) showed an effect of 50% or more. What follows is part of a selection rich in strong results, with near analogues and random picks from the rest.

Tested on: Plasmodium berghei
Assay: Screen against P. berghei liver stage (PbLuc), transformed with Luciferase, at 10uM
Type: functional, HepG2
Settings: tested at 10 uM

Compound	INHIBITION [%]
COCCCNC(=O)c1cc(-c2ccc(OC)cc2)nn1C	3.19
O=S(=O)(C1CC1)N1CCn2c(Cn3cccn3)cnc2C1	41
COCC(=O)N1CCN(Cc2csc(-c3ncccn3)n2)CC1	38.9
CCc1nc(C2CCCN2Cc2nnc(Cc3ccccc3)o2)no1 (stereo not drawn)	5.97
CC(C(=O)NCCN1CCN(C)CC1)n1cncn1 (stereo not drawn)	34.7
Cc1ccc(C(=O)NC2CCCN(CC(N)=O)C2)c(=O)[nH]1 (stereo not drawn)	9.63
CN1CCN(Cc2nnc(C3CCN(C(CO)CO)CC3)n2C)CC1	62.9
Cc1nn(C)c2nc(NC3CCNCC3)sc12	10.7
CC(C)CNC(=O)c1[nH]nc(C2CC2)c1Br	-7.46
COC(C)C(=O)NS(=O)(=O)c1ccc(F)c(C(F)(F)F)c1 (stereo not drawn)	19.5
C[C@H]1C(=O)NC[C@H]2CN(CCc3ccccc3)C[C@H]21	-23.3
CC(NC(=O)NCc1ccccn1)c1cccs1 (stereo not drawn)	-5.26
c1ccc(-n2ccc(CN3CCCCC3Cn3cncn3)n2)cc1 (stereo not drawn)	-10.1
CN(CCCSc1ccccc1)C(=O)Cn1ncc(N(C)C)cc1=O	31.7
c1cncc(COCc2nnc3n2CCN(Cc2cccs2)C3)c1	-8.94
CN(Cc1ccco1)[C@@H]1CN(Cc2nccs2)C[C@@H]2CCCO[C@@H]21	44.3
Cn1ccc(NC(=O)Cc2ccccc2F)n1	57.1
O=C(NCC1CCC(c2ccnc3ncnn23)CC1)C1CC1 (stereo not drawn)	21.1
Cc1nn(CCN2CCSCC2)cc1CNCC1CC1	-22
CC(C)(C#N)C(=O)N1CCCC(c2cc(C(F)(F)F)[nH]n2)C1 (stereo not drawn)	55.5
O=C(O)c1ccccc1-c1ccc(CN2CC(c3ccncn3)C2)o1	6.1
Fc1cccc(Cl)c1CNCCCOc1ccccn1	2.61

Compound	INHIBITION [%]
Cc1nnsc1C(=O)NCc1nn(C2CCCC2)c2c1CCCC2	49.4
COc1ccc(S(=O)(=O)NC2(CC(N)=O)CCC2)cc1	42.7
CN(C)CCN(C)C(=O)NC1CCC(Oc2ccccc2C#N)CC1 (stereo not drawn)	34
CO[C@@H]1CCN(Cc2nccs2)C[C@@H]1Cc1cccc(C)c1	54.4
O=C(CCc1ccncc1)NCc1csc(Br)c1	-6.14
CCOCCN1C[C@H](c2cccc(OC)c2)[C@@H](N)C1	39.9
Cc1cc2n(n1)CC(CNCCc1cnn(C)c1)CN2 (stereo not drawn)	54.3
O=C(CCc1ccco1)NS(=O)(=O)Cc1ccon1	64
CCn1cc(CN2CCCN(C(=O)c3sccc3C#N)CC2)cn1	24
Cc1ccc(Nc2cc(N3CCN(S(C)(=O)=O)CC3)nc(C)n2)cc1	-19.7
CN1CCO[C@@H]2CN(C(=O)COc3cccc(Cl)c3)C[C@@H]2C1	34.9
CCn1nc(C(C)C)cc1C(=O)NCc1nc2ccc(OC)cc2[nH]1	37.6
Cc1nn(C)c(C)c1C(=O)N1CCN(C(=O)CC2CCCCC2)CC1	39.4
O=C1[C@H]2CN(S(=O)(=O)c3ccccc3)C[C@H]2CN1Cc1cccnc1	-29
N#Cc1ccc(C(=O)N2CCc3c(COCC4CC4)cncc3C2)cc1	43
O=C(NCCc1nncn1C1CC1)c1cc2ccccn2c1	-22.3
CSCC(=O)N(C)Cc1cnn(-c2ccc(F)cc2)c1	13
COc1ncccc1C(=O)N1CC[C@H]2C[C@@H](c3ccncn3)O[C@@H]2C1	-42.8
CNC(=O)[C@@H]1C[C@H](n2cc(-c3ccc(CN4CC=CC4)cc3)nn2)CN1	41.2
Cc1cnc(C(=O)N2CCOCC2c2ccccc2)cn1 (stereo not drawn)	43.6
COc1ccc(C2=CCN(C(=O)C3CCS(=O)(=O)C3)CC2)cc1 (stereo not drawn)	59.4
CN(Cc1nc(CC2CC2)no1)CC1Cc2ccccc2O1 (stereo not drawn)	12.6

Compound	INHIBITION [%]
CC(C)(CN)NS(=O)(=O)c1c(F)cccc1F	-4.62
Cc1noc(CN(C)CC2CCCN(CCc3ccc(Cl)cc3)C2)n1 (stereo not drawn)	58.5
CCc1cnc(N2C[C@@H]3C[C@H](C(=O)NC4CCC4)[C@H](C2)O3)nc1	5.63
CN(C)C(=O)COCC1CN(Cc2cccs2)Cc2ncn(C)c21 (stereo not drawn)	-47.8
c1cnc(NCC2Cn3nnc(-c4ccoc4)c3CO2)nc1 (stereo not drawn)	25.2
Cc1ccc(N2CC[C@H]3C[C@@H](C(=O)N4CCOCC4)O[C@H]3C2)nn1	34.1
Cc1nc(-c2ccccc2)n(CC(=O)NC2CCCCC2)n1	37.4
Cc1cc(C(=O)Nc2nc3c(s2)CN(S(=O)(=O)C2CC2)CC3)c(C)o1	-59.6
COc1ccc(CNC(=O)c2nc3c(s2)CCN(C(C)=O)CC3)cc1	34.6
COc1c(CNC2CCOc3ccccc32)c(C(C)C)nn1C (stereo not drawn)	47.1
CC(=O)N1CCCC(Cc2nccn2C)C1 (stereo not drawn)	5.56
COCCn1c2c(ccc1=O)CC(NCc1cccnc1OC)CC2 (stereo not drawn)	41.2
COCc1cncc2c1CCN(C(=O)c1ccc(C)o1)C2	7.11
CO[C@@H]1CC[C@H]2[C@H]1OCCN2C(=O)COc1ccc(F)cc1	29.6
CN1C(=O)CCCC12CCCN(Cc1nccs1)C2 (stereo not drawn)	16.9
CCOCc1cnc2n1CCN(C(=O)Cc1cccs1)C2C (stereo not drawn)	34.6
O=C(O)c1ccnc(SCC(=O)c2ccccc2)c1	9.55
CCOCC(O)CN1CCN(C(=O)c2cc(F)cc(F)c2)CC1 (stereo not drawn)	3.73
O=C(O)CN(C(=O)c1ccccc1)[C@H]1C[C@H]2CCOC[C@H]2C1	-6.53
CC(C)c1ccc2c(c1)CCCN2C(=O)CN(C)S(C)(=O)=O	48.3
Cc1nc(CN2CCCn3c(nc(Cn4ccnc4)cc3=O)C2)cs1	-16.6
CC(C)N1C(=O)CN(CCOCCO)CC1(C)C	23.1

Compound	INHIBITION [%]
Fc1ccc(OCCCNC2=NCCN2)cc1	54.4
Cc1cc(O)nc(C2CCCN(Cc3ccncc3)C2)n1 (stereo not drawn)	27.3
Cc1nnsc1C(=O)NCCn1ccc(-c2ccncc2)n1	61.5
Oc1cccc(CNC2CCN(CCc3ccncc3)CC2)c1	4.48
O=C(C1CCC1)N1CCC2(CCN(Cc3cccc(F)c3)CC2)CC1	45.7
CC(C)COCCC(=O)NCCC(=O)N1CCN(c2ccccn2)CC1	56.6
c1ccc(N2CCC3(COCCN(c4ncccn4)C3)C2)nc1 (stereo not drawn)	38.5
Cn1c(CN2CCC(N3CCNC3=O)CC2)cc(=O)n(C)c1=O	29
CC(C)N1CCc2ncn(C)c2C1C(=O)NCCN1CCCC1 (stereo not drawn)	67.4
Cc1nnc(NC(=O)N2CCCCC2CCO)s1 (stereo not drawn)	44.3
CCc1nnc2n1CCN(C(=O)C(C)Oc1cccc(C#N)c1)C2 (stereo not drawn)	-15
CNC(=O)CCN(C)CC1(c2ccc(Br)cc2)CC1	-0.532
CCc1csc(CNC2CCN(Cc3ccccc3)C2)n1 (stereo not drawn)	64
O=C(c1cccs1)N1CCc2c(nc(N3CCCC3)[nH]c2=O)C1	34
CNC(=O)C1CN(C(=O)Cc2ccc(OC)cc2)Cc2cn(C)nc21 (stereo not drawn)	-6.51
COCC(=O)N1CC(c2ccnc(Nc3cc(C(F)(F)F)ccn3)n2)C1	-12.3
O=C(CN1CCc2c(ncn2C2CC2)C1)NC1CCN(C2CC2)CC1	39.2
Cc1ccc2cc(C(=O)N3CCN(S(C)(=O)=O)CC3)[nH]c2c1	-11.4
Cc1nc(CN2CCC3(CC2)NC(=O)CC3c2ccccc2)cs1 (stereo not drawn)	34.1
Cc1cnc(N2CCCC3(COCCN(c4ccc(C)nn4)C3)C2)nc1 (stereo not drawn)	52.6
CN(C)C(=O)N1CCc2c(COCC3CC3)cncc2C1	59
CC(C)NS(=O)(=O)c1cc(C(=O)O)cc(-c2ccccc2C#N)c1	53.8

Compound	INHIBITION [%]
O=C1NC2(CCN(CC3CC3)CC2)CC1c1ccccc1 (stereo not drawn)	52.6
CC(C)(C)C1CC(=O)Nc2c1cnn2Cc1ccco1 (stereo not drawn)	-21.7
CN(Cc1noc(C(C)(C)C)n1)Cc1ccccc1N1CCCCC1	90.4
COc1c(CNC2CCOc3c(Cl)cccc32)c(C(C)C)nn1C (stereo not drawn)	-69
CCS(=O)(=O)N1CCc2nc(N3CCCC3)nc(N(C)C)c2CC1	23.1
Cn1nc(C(C)(C)C)cc1NC(=O)Cn1ccnc1	11.2
O=C1NCCCC12CCN(c1nc3c(c(C(F)(F)F)n1)CCCC3)C2 (stereo not drawn)	80.7
Fc1ccc(CN2CCC3(CCN(Cc4nccs4)CC3)C2)cc1	21.7
COc1ccccc1CN(C)C(=O)NCc1c(C)cc(C)[nH]c1=O	-13.3
Cc1cc(CNc2ccnn2CC(C)C)ccc1-n1cncn1	89.7
COCCNC(=O)Cn1c(C)cc2nc(SC)n(CC(C)C)c(=O)c21	89.9
COCC(=O)N1CCC2(CC1)CN(S(C)(=O)=O)Cc1ccccc1O2	14.94
COc1ccc(C)cc1NC(=O)Nc1cnc(N2CCN(C)CC2)nc1	38.7
Cc1cnn(CC2CN(c3ncnc4c3CCC4)CCO2)c1 (stereo not drawn)	63
CS(=O)(=O)N1CCC(NC(=O)COc2ccc(Br)cc2Cl)CC1	45.1
COCCNc1c(-c2ccc(Cl)cc2)c(=O)c1=O	24.5
CCN(CC)c1ccc(CNC(=O)N2CCC(C#N)CC2)cc1	2.91
Cc1cccnc1CCNCC1(O)CCCN(CC2CCCCC2)C1=O (stereo not drawn)	25.8
CC(C)CN(C)Cc1nc2c(cnn2C)c(=O)[nH]1	-14.935
Nc1cc(C(=O)N2CCC(Oc3cccc(C(F)(F)F)c3)CC2)ccn1	38.3
